PubChem BioAssay AID833 (The Scripps Research Institute Molecular Screening Center, 2007)
The campaign covered roughly 16,000 compounds. About 80 (0.5%) were called active. Shown is part of a subset that was picked to be rich in actives. Unmarked numbers belong to inactive results. No stated cut-off is given here; in the data, active means activation above about 15%; inactive means the rest.

Each molecule was assayed against Galanin receptor type 2 (Rattus norvegicus) (UniProt O08726) (assay: activates the rat galanin receptor 2 (AID 833)). Conditions: cell-based GALR2 agonist screen; at 10 µM; active compounds read high.
Galanin receptor type 2 (Rattus norvegicus), sequence (O08726 whole entry, looked up): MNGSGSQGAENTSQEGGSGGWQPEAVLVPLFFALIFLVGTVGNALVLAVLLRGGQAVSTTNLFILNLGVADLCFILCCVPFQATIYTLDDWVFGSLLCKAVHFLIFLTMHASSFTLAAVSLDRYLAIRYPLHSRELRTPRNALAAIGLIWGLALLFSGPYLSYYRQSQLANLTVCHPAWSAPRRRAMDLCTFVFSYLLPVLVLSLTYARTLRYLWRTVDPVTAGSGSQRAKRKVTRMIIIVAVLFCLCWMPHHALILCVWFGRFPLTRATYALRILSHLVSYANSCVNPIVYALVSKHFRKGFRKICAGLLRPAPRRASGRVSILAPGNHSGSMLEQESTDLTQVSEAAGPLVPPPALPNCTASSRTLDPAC
COc1cc(C=C(C#N)C#N)cc(OC(C)=O)c1OC(C)=O showed an activation of -8.12%. Molecule CN(C)C(=O)Nc1ccc(C(C)(C)C)cc1 has an activation of -6.41%. For CCOC(=O)C(=CNc1ccc2n[nH]nc2c1)C(=O)OCC, the activation was -1.04%. With O=[N+]([O-])c1ccc(N2CCOCC2)cc1 the activation was -0.7%. For O=C(CSc1c(F)c(F)c(C(=O)O)c(F)c1F)Nc1cccc(C(F)(F)F)c1, the activation was -5.69%. Work on Cc1c(NC(=S)Nc2ccccc2)c(=O)n(-c2ccccc2)n1C yielded an activation of -1.67%. With CS/C(=N\S(=O)(=O)c1ccccc1)NNc1ccccc1 the activation was -3.17%. Work on O=S(=O)(c1ccc(Cl)c(Cl)c1)N1CCc2c([nH]c3ccccc23)C1C(F)(F)F (centres undefined) yielded an activation of -11.8%. Cc1onc(-c2ccccc2)c1CNS(=O)(=O)c1ccc2c(c1)OCCN2C showed an activation of -3.66%. With NS(=O)(=O)c1cc(C(F)(F)F)cc(C(F)(F)F)c1 the activation was -4.46%. Molecule CN(C)/C=C/C(=O)c1cc(C(C)(C)C)cc(C(C)(C)C)c1O has an activation of -4.8%. In the case of CCOC(=O)c1cc(CC)sc1NC(=O)c1cccnc1Oc1ccccc1, the activation is reported as -8.18%. With NS(=O)(=O)c1cc(Br)ccc1I the activation was -1.14%. COC(=O)c1sccc1S(=O)(=O)Nc1ccccc1Sc1ncnc2c(C)csc12 was tested, and the activation was -5.48%. Cc1onc(-c2ccccc2Cl)c1NC(=O)N1c2ccc(F)cc2CCC1C (centres undefined) was tested, and the activation was -4.64%. O=C(Nc1ccc2c(c1)OCCO2)c1cnccn1 gave an activation of 6.11%. Molecule CC(C)(C)c1ccc(C(=O)CC(N)=O)cc1 has an activation of -7.09%. O=C(N[C@@H](Cc1ccc(O)cc1)C(=O)O)OCc1ccccc1 was tested, and the activation was -5.07%. In the case of COc1cc(CCN=Cc2ccccc2O)c([N+](=O)[O-])cc1OC, the activation is reported as -0.09%. In the case of CS(=O)(=O)c1csc(C(=O)NCc2cccnc2)c1Cl, the activation is reported as -6.55%. In the case of Cc1ccc(S(=O)(=O)NNC(=O)c2ccccc2N)cc1, the activation is reported as -6.6%. In the case of CN1CCN(c2ccc(NC(=O)c3ccccc3)cc2)CC1, the activation is reported as -7.3%. Molecule COC(=O)/C(=C/c1ccccc1)c1ccccc1 has an activation of -1.48%. For O=C(O)CC1(CC(=O)Nc2ccc(N3CCCCC3)cc2)CCCCC1, the activation was -3.41%. In the case of NNC(=O)CC1C(=O)NCCN1Cc1c(Cl)cccc1Cl (centres undefined), the activation is reported as -5.38%. Molecule Cc1cc(S(=O)(=O)Oc2ccc(OCc3ccccc3)cc2)c(C)cc1Cl has an activation of -2.88%. COC(=O)c1cc(OC)c(OC)cc1NC(=O)c1ccccc1C(=O)O showed an activation of 0.04%. For N#C/C(=C\c1cccs1)C(=O)NCCc1c[nH]c2ccccc12, the activation was -5.34%. For O=c1oc2c3ccccc3c3oc(=O)sc3c2s1, the activation was 16.7% (active). In the case of CSc1nsc(SC)c1C(=O)Nc1cc(C(F)(F)F)cc(C(F)(F)F)c1, the activation is reported as -4.92%. Molecule N#CC(C#N)=Cc1cccn1-c1ccc(C(F)(F)F)cc1 has an activation of -6.03%. N#Cc1sccc1Br was tested, and the activation was -7.39%. In the case of CC(C)S(=O)(=O)c1cscc1N/C=C(/C#N)C(=O)c1cccs1, the activation is reported as -2.65%. With CCOC(=O)C/C(N)=C(\C#N)C(=O)OCC the activation was -2.73%. In the case of Cc1noc(C)c1C(=O)c1c(C)[nH]n(-c2ccccc2)c1=O, the activation is reported as -4.7%. For COC(=O)c1cc(OC)c(OC)cc1NS(=O)(=O)c1ccsc1C(=O)OC, the activation was -7.2%. For c1ccc2c(-c3csc(-c4ccc5c(c4)OCCO5)n3)csc2c1, the activation was -9.38%. N#Cc1ccc(N2CCSCC2)cc1[N+](=O)[O-] was tested, and the activation was -4.09%. With CO/N=C1\C(=O)N(C)c2ccccc21 the activation was -3.65%. Cc1ccc(Sc2cc(C)c(C)cc2N)c(C)c1 showed an activation of -6.96%. COc1cccc(/C=C2\SC(=S)C(N)C2=O)c1OC (centres undefined) showed an activation of -1.21%. Molecule Cc1onc(-c2ccccc2)c1C(=O)Nc1ccc(/C(C#N)=C/c2ccccn2)cc1 has an activation of -2.22%. Molecule COC(=O)c1noc(C)c1-c1ccnn1C(=O)c1ccc(Cl)cc1 has an activation of -1.59%. N#Cc1ccc(N2CCN(C(=O)c3ccco3)CC2)cc1 gave an activation of -9.07%. O=C(Nc1ccccc1N1CCOCC1)NC1CCN(C(=O)OCc2ccccc2)CC1 showed an activation of -4.03%. For FC(F)(F)c1csc(N/N=C/c2ccccc2Cl)n1, the activation was -13.1%. Molecule CSc1sc(C(=O)NC2CC2)c(-c2ccc(Cl)cc2)c1C#N has an activation of -8.05%. N/C(=N\OCc1noc(-c2ccsc2)n1)c1ccc(C(F)(F)F)cc1 was tested, and the activation was -8%. In the case of O=C1C=C(SCC(=O)c2ccccc2)SC(c2ccc(Cl)cc2)C1 (centres undefined), the activation is reported as 6.17%. In the case of N#Cc1ccc(-c2csc(COc3ccccc3Cl)n2)cc1, the activation is reported as 34% (active). Oc1[nH]c2ccc(F)cc2c1N=NC(=S)NC1CC2C=CC1C2 (centres undefined) gave an activation of -9.63%. Cc1nn2c(=O)c3c4c(sc3nc2[nH]c1=O)CCCC4 gave an activation of 0.66%. In the case of COc1ccc(S(=O)c2ccccc2C(=O)O)c(C(=O)O)c1 (centres undefined), the activation is reported as -7.55%. Work on CC1(C)CC(=O)C=C(N2CCOCC2)C1 yielded an activation of -5.82%. Work on O=C(Cc1cc(F)cc(F)c1)n1nccc1-c1cccs1 yielded an activation of -4.48%. Cc1cc(Cl)ccc1NC(=S)NNC(=S)Nc1ccc(F)cc1 was tested, and the activation was -1.79%. In the case of CC1CC(NC(=O)/C(C#N)=C/c2ccc[nH]2)CC(C)(C)C1 (centres undefined), the activation is reported as -10.3%. With O=C(O)CC(CC(=O)Nc1cc(C(F)(F)F)ccc1N1CCOCC1)c1ccccc1 (centres undefined) the activation was -5.13%. COC(=O)c1ccc(/C=C2\C(=O)Nc3ccccc32)n1-c1ccc(F)cc1 was tested, and the activation was 2.14%. For Cc1nnsc1-c1nnc(SCC(=O)c2ccc3c(c2)OCO3)n1C1CC1, the activation was -3.99%. Work on CC(C)N(C(=O)c1ccc(-c2ccccc2F)cc1)C(C)C yielded an activation of -5.45%. O=C1C2C3C=CC(O3)C2C(=O)N1OCc1ccc(OC(F)(F)F)cc1 (centres undefined) showed an activation of -2.8%. With C=C(C)c1cccc(C(C)(C)NC(=O)CC(C)=O)c1 the activation was -4.52%. Molecule Cc1onc(-c2ccccc2)c1CNS(=O)(=O)c1ccc(-c2ccccn2)s1 has an activation of -9.42%. Work on CCOC(=O)CCC(=O)OC(C(=O)c1ccccc1)c1ccccc1 (centres undefined) yielded an activation of -6.88%. Cc1cc(-c2nc(C(=O)NN3CCCCC3)cs2)no1 gave an activation of -7.49%. O=C(Nc1ccc(OC(F)F)cc1)Nc1coc(-c2ccccc2)c1 showed an activation of -4.63%. Cc1noc(C)c1C(=O)Oc1cccc2cccnc12 gave an activation of 3.32%. Work on O=S(=O)(Cc1nnc(-c2cc(Cl)cc(Cl)c2)o1)c1ccc(Cl)cc1 yielded an activation of -1.76%. For Cc1csc(/N=C/N(C)C)c1C#N, the activation was -4.03%. With O=C(NC(=O)c1ccno1)Nc1ccccc1Cl the activation was -3.51%. O=S(=O)(Oc1ccc(Cl)c(Cl)c1)c1c(Cl)sc(Cl)c1Br showed an activation of -7.23%. Work on CSC(=CC(=O)c1cccs1)SC yielded an activation of -10.2%. In the case of Cc1[nH]n(C)c(=O)c1C(=O)c1c(-c2c(Cl)cccc2Cl)noc1C, the activation is reported as -6.37%. Molecule O=C(c1cnn(-c2ccc(Cl)cc2)n1)c1cccs1 has an activation of -6.45%. Work on O=C(O)c1ccccc1N/C=C/[N+](=O)[O-] yielded an activation of -3.26%. In the case of COc1cc(NC(=O)c2ncc(C(F)(F)F)cc2Cl)c(C(=O)O)cc1OC, the activation is reported as -7.07%. For FC(F)(F)c1cccc(NC(=S)NNc2nccc(C(F)(F)F)n2)c1, the activation was -8.08%. Work on CCOC(=O)C(=CNc1nc(-c2ccc(Cl)cc2)cs1)C(=O)OCC yielded an activation of -6.21%. Work on O=C(Cn1nnc(N2CCOCC2)n1)N/N=C/c1ccc(-c2cccc([N+](=O)[O-])c2)o1 yielded an activation of -7.32%. CCOC(=O)C(=CNNc1ccc(C(=O)O)cc1[N+](=O)[O-])C(=O)OCC showed an activation of -6.55%. In the case of Cc1c(CC(=O)Oc2ccc([N+](=O)[O-])cc2)sc2ccc(Cl)cc12, the activation is reported as -2.58%. CCOC(=O)c1cc(Sc2ccccc2N)cc(C(=O)OCC)n1 gave an activation of -3.83%. Molecule N/C(=N\S(=O)(=O)c1ccc(Cl)cc1)N1CCOCC1 has an activation of -1.28%. Molecule Cc1cc(CNCC(O)C(F)(F)F)no1 (centres undefined) has an activation of -7.81%. Cc1onc(C(=O)NN)c1-c1csc(COc2ccccc2)n1 gave an activation of -4.77%. For CCOc1ccc(C(N)=O)c(SCC(=O)O)c1, the activation was -10.1%. N#CC(C#N)=CNc1c(F)cccc1Cl showed an activation of -9.67%. With CNC(=S)NNC(=O)c1cc(C)on1 the activation was -5.05%. COc1cccc2c1c(NS(=O)(=O)c1cn(C)cn1)nn2C showed an activation of -5.19%. Work on COc1ccc(OC)c(CNC(=O)Cc2cccs2)c1 yielded an activation of -4.76%. Molecule O=C(O)c1cc(=O)[nH]c2c(Cl)cc(Cl)cc12 has an activation of -3.92%. With O=S(=O)(Oc1ccc(C2SCCS2)cc1)c1ccc(Br)cc1 the activation was -1.98%. With Cc1nc(-c2ncc(-c3ccccc3)o2)c(C(F)(F)F)o1 the activation was -5.66%. COC(=O)c1ccc2snnc2c1 was tested, and the activation was -2.44%. For COc1ccc(NC(=S)Nc2ccc(F)cc2F)c([N+](=O)[O-])c1, the activation was -8.62%. For N/C(=N\OC(=O)Nc1ccccc1)c1ccc(Oc2c(Cl)cncc2Cl)cc1, the activation was -6.45%. Molecule O=C(NC1Cc2ccccc2C1)c1nnc(-c2ccccc2)o1 has an activation of -5.35%. Work on Cc1cc(C)nc(NC(=S)c2ccc(NC(=O)/C=C/C(=O)O)cc2)n1 yielded an activation of -5.82%. Work on O=C(Nc1cccnc1Oc1ncnc2cc(Cl)ccc12)c1ccc(F)cc1 yielded an activation of -3.54%. N/N=c1/nc2sccn2c2ncccc12 was tested, and the activation was -4.92%. With Cc1cc(S(=O)(=O)O/N=C(\N)c2snnc2C)cc(C)c1F the activation was -5.04%. In the case of CC1=C(C(=O)O)N2C(=O)[C@H](NC(=O)[C@@H](N)c3ccccc3)C2SC1 (some centres undefined), the activation is reported as 22.8% (active). With O=S(=O)(CCSc1ccc(C(F)(F)F)cn1)CCSc1ccc(C(F)(F)F)cn1 the activation was -4.73%.
